ALR H2O2 inh – blocks human ALR sulfhydryl oxidase activity; inhibition, % (test concentration not listed); P55789; 290,000 tested, 3.8% active; AID 485317; purified ALR, DTT oxidation, H2O2 HRP-luminol luminescence;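 active means mean replicate inhibition above about 79%, with every replicate also reaching it, limit read from the data; inconclusive means only one of the two criteria met; inactive means mean below limit and not every replicate reaching it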
CHT inh – inhibits the human high affinity choline transporter | Q9GZV3 | CHT-expressing cells, membrane potential dye, choline response; stronger effect = lower value | 310,000 tested, 0.86% active | B-score at 10 µM;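 active means B-score over 3 SD under the library average, and starting fluorescence ratio not unusually high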;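 further: choline stimulus applied at its EC90 after an EC20 pre-addition; B-score computed on integrated fluorescence ratio after choline addition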
Target sequence (Q9GZV3 whole entry, looked up): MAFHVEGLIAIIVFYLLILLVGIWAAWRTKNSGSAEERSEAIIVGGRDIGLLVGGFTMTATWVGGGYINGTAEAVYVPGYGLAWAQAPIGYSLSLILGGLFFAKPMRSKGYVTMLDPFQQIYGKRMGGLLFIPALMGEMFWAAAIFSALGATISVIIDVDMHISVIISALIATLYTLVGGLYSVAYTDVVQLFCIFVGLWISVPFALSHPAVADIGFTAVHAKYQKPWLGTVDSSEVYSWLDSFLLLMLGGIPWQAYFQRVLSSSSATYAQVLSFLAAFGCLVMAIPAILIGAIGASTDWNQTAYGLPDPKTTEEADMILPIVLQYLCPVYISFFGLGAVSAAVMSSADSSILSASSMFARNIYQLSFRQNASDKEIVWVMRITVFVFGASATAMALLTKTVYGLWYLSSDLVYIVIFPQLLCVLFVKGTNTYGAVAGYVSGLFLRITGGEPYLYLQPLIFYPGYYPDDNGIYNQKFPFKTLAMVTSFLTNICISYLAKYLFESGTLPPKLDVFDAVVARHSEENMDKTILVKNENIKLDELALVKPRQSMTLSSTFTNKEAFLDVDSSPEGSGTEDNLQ
AI-2 QS modul – modulates the Vibrio harveyi AI-2 quorum sensing system. 300,000 tested, 0.4% active. Vibrio harveyi JMH597 AI-2 luminescence/OD600 ratio, 9 h; stronger effect = lower value; strain lacks LuxN and CqsS sensors; 0 = neutral-control median. AID 2094. activity change, % at 7.5 µM; in the data active means activity change below about -75%, passing the limit was not always enough; inconclusive means no clear call, values can overlap the other calls;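 further: luminescence divided by OD600 gain over 9 h not by final OD600 alone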
CHT PAM – allosteric activators of human choline transporter CHT | Q9GZV3 | CHT-expressing cells, membrane potential dye, choline EC20; stronger effect = higher value; LV-AA mutant CHT in HEK293 cells | 310,000 tested, 0.49% active | B-score at 10 µM | AID 488977;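 active means initial fluorescence not abnormally high and integrated response B-score, plate-corrected, over 3 SD above library mean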
PREPL inhibitor – inhibits the human prolyl oligopeptidase-like enzyme | 320,000 tested, 0.68% active | recombinant PREPL, fluorescence polarization activity-based probe | inhibition, % at 5.96 µM | Q4J6C6; in the data active means inhibition above about 43%
Numbers stand for hits; 0 = inactive; ? = inconclusive; - = no result given. Most compounds without a hit are left out; they make up all but 5% or so of the library.

SMILES	ALR H2O2 inh	CHT inh	AI-2 QS modul	CHT PAM	PREPL inhibitor
CCCCn1nc(C(=O)N(C)CC(=O)Nc2ccc(F)c(F)c2F)ccc1=O	0	-	-	-	0
Cc1nc2nc(CCNS(=O)(=O)c3ccc(Cl)cc3)cn2nc1C	0	0	0	0	0
CCOc1ccc2nc(SCC(=O)Nc3cccc(S(=O)(=O)NC4=NCCCCC4)c3)[nH]c2c1	91.7	0	0	0	0
CCOC(=O)n1ccc(C(=O)Nc2ccccc2F)n1	96	0	0	0	0
Nc1cc(OC(=O)c2ccco2)nn1S(=O)(=O)c1ccc(F)cc1	97.6	0	0	0	0
COc1ccc(NC(=S)Nc2ccc3cn[nH]c3c2)cc1	100	0	0	0	0
CN(C)CCCn1c2c(c(SCC(=O)Nc3ccc4c(c3)OCO4)nc1=O)CCC2	98.4	0	0	0	0
O=C(Oc1ccc2c(-c3ccccc3)cc(=O)oc2c1)c1cccs1	0	0	0	0	0
FC(F)(F)C1=CC(c2ccc(Cl)cc2)=NCCN1	99	0	0	0	0
CCCOc1cccc(NC(=O)c2c(-c3ccccc3)noc2C)c1	0	0	0	0	0
O=C(O)C(c1ccccc1)N1C(=O)/C(=C/c2cccs2)SC1=S (centres undefined)	98	0	0	0	0
CCCC(c1nnnn1C(C)(C)C)N1CCN(c2ccccc2)CC1 (centres undefined)	97.7	0	0	0	0
CCOC(=O)N1CCN(c2c(NCCCN(CC)c3cccc(C)c3)c(=O)c2=O)CC1	99	0	0	0	0
Cc1cc(C)n(-c2nc3ccccc3s2)n1	-	0	0	0	0
COCC(=O)N(C)c1nnc(-c2ccccn2)s1	0	0	0	0	0
Cc1ccccc1CNC(=O)C(=O)Nc1nccs1	0	0	0	0	0
CCN(CC(=O)Nc1cc(Cl)ccc1Cl)C(=O)c1ccc(-n2cccn2)cc1	-	-	-	-	0
CCOc1ccc(Cc2n[nH]c(=S)n2N)cc1	96	0	0	0	0
O=C(CN1C(=O)C(=O)N(Cc2ccccc2)C1=O)Nc1ccc(OC(F)F)cc1	0	-	-	-	0
Cn1c(SCc2nc(-c3ccccc3)no2)nnc1-c1cccs1	0	0	0	0	0
CN(C)c1ccc(C(CNS(=O)(=O)c2ccc3ccccc3c2)c2c[nH]c3ccccc23)cc1 (centres undefined)	0	0	0	0	0
COc1ccc(/C=C2\S/C(=N/S(=O)(=O)c3cccs3)NC2=O)cc1	96.7	0	0	0	0
O=C(CCSc1ccc(Br)cc1)c1ccc(O)cc1	-	0	-77.4	0	0
Cc1cccc(C(=O)OCC(=O)Nc2c(C)n(C)n(-c3ccccc3)c2=O)c1	-	-	-	-	0
COCCn1nnnc1C(c1ccccc1)N1CCN(c2ccccc2)CC1 (centres undefined)	97	0	0	0	0
SMILES	ALR H2O2 inh	CHT inh	AI-2 QS modul	CHT PAM	PREPL inhibitor
COC(=O)[C@H](C)NC(=O)N1CCC(Cc2ccccc2)CC1	0	0	0	0	0
Cc1cc(C)c2ccc(C)[n+]([O-])c2c1O	0	-20	0	0	0
Nc1ccc2c(c1)C(=O)c1ccccc1-2	0	0	0	0	0
O/N=C/c1cccn1-c1ccc(O)cc1	99	0	0	0	0
O=C(COC(=O)c1ccccc1Nc1ccccc1)NCc1ccccc1	97	0	0	0	0
Nc1ccc2nc(SCC(=O)Nc3ccc(N4CCOCC4)c(Cl)c3)sc2c1	99	0	0	0	0
N#CC(C#N)=C1C(=O)N(CCN2CCOCC2)c2ccccc21	0	0	0	0	0
c1ccc(-c2noc(CN3CCN(c4ccccc4)CC3)n2)cc1	82	0	0	0	0
NS(=O)(=O)c1ccc(CCNC(=O)COC(=O)CC(c2ccccc2)c2ccccc2)cc1	0	0	0	0	0
Clc1ccc(OCc2cc(-c3ccccc3)no2)c(Cl)c1	0	0	0	0	0
Cc1ccc[n+](-c2nc([O-])sc2/C=N/Nc2ccc([N+](=O)[O-])cc2)c1	92	0	0	0	0
Cc1cc(C)n2nc(SCC(=O)Nc3ccc(O)cc3)nc2n1	99	0	0	0	0
Cc1oc(-c2ccccc2F)nc1CS(=O)CC(=O)NCc1ccc2c(c1)OCO2 (centres undefined)	99	0	0	0	0
CCN(CC)c1ccc(NC(=O)c2nc3nc(C)cc(C(F)F)n3n2)cc1	99	0	0	0	0
CCOC(=O)/C(=C\c1cccc(O)c1)c1nc2sc(C)c(C)c2c(=O)[nH]1	98	0	0	0	0
Cc1nc2n[nH]c(N)c2c2c1COC(C)(C)C2	0	0	0	0	0
CC(C)n1cc(/C=N/Nc2ccc(C(=O)O)cc2)c2ccccc21	100	0	0	0	0
CCC(/C=N/NC(=O)C(N)=O)CC	98	0	0	0	0
O=C(Nc1ccc(Br)cc1)c1ccc(N2C(=O)C3CC=CCC3C2=O)cc1 (centres undefined)	0	0	0	0	0
Cc1cc(C)n(C(=O)CCCn2nc(C)c([N+](=O)[O-])c2C)n1	0	0	0	0	0
CN1CCc2c(n(CC(O)CNCc3ccccc3)c3ccccc23)C1=O (centres undefined)	0	0	0	0	0
Cc1nc(-c2ccc(S(=O)(=O)N3CCOCC3)cc2)cs1	93	0	0	0	0
COc1cccc(Nc2c(Nc3cccc(OC)c3)c(=O)c2=O)c1	0	0	0	0	0
Cc1ccn2c(NC(C)(C)C)c(-c3cccs3)nc2c1	99	0	0	0	0
Cc1cc(Nc2ccccc2)n(CCOC(=O)COc2ccccc2)n1	98.1	0	0	0	0
SMILES	ALR H2O2 inh	CHT inh	AI-2 QS modul	CHT PAM	PREPL inhibitor
O=C(COC(=O)c1ccc(F)c(S(=O)(=O)N2CCOCC2)c1)NCc1ccc(Cl)cc1	0	-	-	-	0
CCn1c(CNC(=O)c2ccccc2Br)nnc1SCC(=O)NC1=NCCS1	-	0	0	0	0
COc1cc(OC)cc(C(=O)NCC(=O)NCc2ccccn2)c1	-	-	-	-	0
C=CCCC(=O)N1CCC(Oc2cccc(C(=O)NCc3ccccn3)c2)CC1	0	0	0	0	0
COc1ccc(CN2CCN(C(=O)C3CCC(CNS(=O)(=O)c4ccc(C)cc4)CC3)CC2)c(OC)c1OC (centres undefined)	-	0	0	0	0
COC(=O)CCC(=O)OC1(C)C(=O)C2=CN(CCN3CCOCC3)C(c3ccc(OC)cc3)=CC2=C(Br)C1=O (centres undefined)	0	0	0	0	0
Cc1ccc(C2=Nc3cccnc3C(c3ccccc3)=NN2)cc1	-	0	0	0	0
CSc1ccccc1NC(=O)c1ccc(N2CCCC2=O)cc1	0	-	-	-	0
CCOc1cc(C(=O)Oc2cc(C)[nH]c(=O)c2[N+](=O)[O-])cc(OCC)c1OCC	0	0	0	0	0
O=C(NCc1nnc2c(C(F)(F)F)cc(Cl)cn12)c1cccnc1	0	0	0	0	0
